# Screening results as filed in PubChem.
# DT40 TDP1 CPT: DT40-hTDP1 cell growth loss with CPT. chicken DT40 Tdp1-/-;hTDP1 cells + 20 nM CPT, ATP luminescence, 48 h. Potency, µM (top dose mostly 46.2 µM), for the others: at the top dose activity change, negative = growth inhibition, most hits filed as inhibitors. 12% of 420,000 active. AID 686979; also: potency is read from the fitted curve at half-maximal effect; % is scaled to controls: 0 for no effect and ±100 for the full control effect; nearly all actives have a fitted effect of over 55% in size
#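 Chicken DT40 Tdp1-/- cells stably complemented with human TDP1 were seeded at 400 cells/well in medium containing 20 nM camptothecin, exposed to pin-transferred compounds, and grown at 37 °C for at least 48 hr. Viability was read as ATP luminescence.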
# HepG2 viability: HepG2 cytotoxicity, counter-screen for TGF-b inhibitors; HepG2 CAGA-GFP viability, ATP luminescence, 18 h; Potency, µM (series often up to 46.1 µM), without a hit: top-dose activity change, negative = cytotoxicity, most hits filed as cytotoxic; 0.76% of 410,000 active; AID 588856; also: potency is read from the fitted curve at half-maximal effect
#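 CellTiter-Glo luminescence gave cytotoxicity after 18 hours at 37 degrees C. The cells were HepG2 CAGA-GFP in 1% FBS DMEM, stimulated with 500 pg/mL TGF-beta after compound addition. %Activity was normalised to no-cell wells (complete cell-killing) and DMSO (no toxicity), and curves were fitted and classified.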
# IL-1B inflam inh: blocks inflammasome-driven IL-1 beta release. THP-1 LPS/ATP IL-1B secretion, AlphaLISA, 16 h; stronger effect = lower value. activity change, % at 57.5 µM. 4.7% of 360,000 active. AID 743279; in the data active = activity change below about -50%; inconclusive = mostly about -30% to -49%; also: % is scaled to controls: 0 for no effect and ±100 for the full control effect
#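 THP-1 cells pretreated 1 hr with compounds (up to 57.5 uM final), then stimulated with LPS (250 ng/mL final) plus ATP (1.25 mM final); secreted IL-1B measured by AlphaLISA after 16 hr, decreased signal indicating inhibition.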
# ASM inhibitor: inhibitors of human secretory acid sphingomyelinase; 0.006% of 340,000 active; placental ASM, HMU-PC fluorogenic substrate, 60 min; AID 504937; Potency, µM (highest dose often 57.5 µM), for inactives: at the highest dose activity change, negative = inhibition, usual class: inhibitors; P17405; also: potency is read from the fitted curve at half-maximal effect
# Target sequence (P17405 47-631 limits assumed): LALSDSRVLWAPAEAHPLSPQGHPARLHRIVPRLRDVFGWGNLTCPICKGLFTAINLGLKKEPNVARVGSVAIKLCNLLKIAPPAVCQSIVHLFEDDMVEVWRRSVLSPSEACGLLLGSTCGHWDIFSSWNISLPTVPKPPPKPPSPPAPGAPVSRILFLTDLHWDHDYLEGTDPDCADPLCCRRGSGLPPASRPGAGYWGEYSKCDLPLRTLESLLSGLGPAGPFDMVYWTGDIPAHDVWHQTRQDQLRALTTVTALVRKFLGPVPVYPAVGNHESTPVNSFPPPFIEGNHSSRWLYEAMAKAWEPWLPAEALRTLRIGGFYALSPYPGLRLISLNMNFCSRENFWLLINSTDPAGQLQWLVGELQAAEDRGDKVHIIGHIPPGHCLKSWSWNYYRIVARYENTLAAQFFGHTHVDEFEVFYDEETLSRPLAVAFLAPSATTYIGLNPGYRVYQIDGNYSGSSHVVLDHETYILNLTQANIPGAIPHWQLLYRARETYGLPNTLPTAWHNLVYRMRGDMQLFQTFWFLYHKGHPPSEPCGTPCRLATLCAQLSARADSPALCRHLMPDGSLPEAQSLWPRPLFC
#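 qHTS format. ASM enzyme prepared from human placenta hydrolyses the fluorogenic substrate HMU-PC0 (9 uM final) over 60 min at 37 °C after a 10 min compound preincubation.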
# TGFb inhibitor: TGF-b pathway inhibition | Potency, µM (titrated, usually from 46.1 µM), for the others: at the highest dose activity, negative = inhibition, hits mostly inhibitors | AID 588855 | 1.2% of 410,000 active | HepG2 CAGA-GFP TGF-b/SMAD3 reporter, GFP fluorescence, 18 h; TGF-beta stimulated, 500 pg/mL final; also: potency is read from the fitted curve at half-maximal effect; % is scaled to controls: 0 for no effect and ±100 for the full control effect; nearly all actives have a fitted effect of over 65% in size
#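 Inhibition of TGF-beta-driven CAGA-GFP reporter expression in HEPG2 cells is measured by cellular GFP fluorescence after 18 h stimulation with 500 pg/mL recombinant TGF-beta in 1% FBS medium at 37 degrees C.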
# TDP1 cell noCPT: qHTS for Inhibitors of human tyrosyl-DNA phosphodiesterase 1 (TDP1): qHTS in cells in absence of CPT. AID 686978, 2013. DT40 Tdp1-/- hTDP1 cells, no CPT, ATP luminescence, 48 h. Potency, µM (doses to about 46.2 µM), inactives show at the top dose activity change, negative = growth inhibition, actives largely listed as inhibitors. 15% of 420,000 active; also: potency is read from the fitted curve at half-maximal effect; % is scaled to controls: 0 for no effect and ±100 for the full control effect; nearly all actives have a fitted effect of over 55% in size
#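 Camptothecin absent (DMSO only). Human TDP1-complemented DT40 knockout cells, 400 cells/well, 37 °C for minimum 48 hr; ATP measured via CellTiter-Glo, 30 min dark incubation, luminescence.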
# Starred values were filed as active, the others as inactive; ? = inconclusive; · = no result shown. The list is not random: actives were taken first. Their share in the collection is about 19%. Unless noted, calls follow the shape of the dose curve; as a rule, active = well fitted curve in the direction sought with a large enough effect; inconclusive = small, poorly fitted or top-dose-only effect, or another doubt; inactive = no such curve, though single readings can be large; an effect the other way counts as inactive or inconclusive.
SMILES,DT40 TDP1 CPT,HepG2 viability,IL-1B inflam inh,ASM inhibitor,TGFb inhibitor,TDP1 cell noCPT
CC1CCN(C(=O)c2ccc(CSc3nc4ccncc4n3Cc3ccc(F)cc3)cc2)CC1,23µM*,-26%,-7,0%,?,?
CN(CCCNC(=O)c1cc2c(=O)[nH]c3ccccc3c2n1C)Cc1ccccc1,-18%,-7%,-25,-2%,11%,?
Cc1ccc(C(=O)Nc2cccc(-c3ccc(N4CCOCC4)nn3)c2)cc1[N+](=O)[O-],10µM*,-5%,-3,-10%,1%,?
CCn1ncc([C@@H]2C[C@H]3CN(Cc4ccccc4C)C(=O)[C@]34CCCN24)c1C,-29%,-12%,-7,3%,-23%,-22%
OC[C@H]1OC(O)[C@@H](O)[C@@H](O)[C@@H]1O (some centres not stated),9%,-1%,14,5%,1%,29%
O=c1c2ccccc2nc(/C=C/c2ccc(Br)cc2)n1CCCO,23µM*,-26%,?,-8%,-24%,21µM*
CCn1c(CNC(=O)Cc2ccc(OC)cc2)nnc1SCCOc1ccccc1,?,-12%,?,0%,0%,16µM*
Cc1nc(-c2ccccn2)sc1C(=O)Nc1ccc(Cl)c(Cl)c1,?,-34%,-9,-22%,-19%,15µM*
CCN(CC)c1ccc2cc(C(C)=O)c(=O)oc2c1,-7%,-14%,30,138%,11%,0%
CCOc1ccccc1N1CCN(C(=O)NCc2ccc(F)cc2)CC1,-22%,28%,-9,8%,1%,-10%
COc1cccc(CN2CC(C(=O)NCC3CCOCC3)CCC2=O)c1 (configuration not stated),-5%,10%,-12,3%,6%,14%
Cc1ccccc1OCC(O)CN (configuration not stated),-9%,-18%,-7,5%,0%,-19%
COc1ccc(-c2nc3cc(C)ccc3cc2CN(C(=O)c2cccs2)C2CC2)cc1OC,?,·,·,·,·,13µM*
COC(=O)c1c(NC(=O)COc2ccc(C(C)C)cc2)sc2c1CCCC2,?,3%,·,·,-2%,23µM*
Cc1ccc(-c2cc(C(=O)NC3=NCCS3)c3ccccc3n2)cc1C,?,-9%,-9,-2%,9%,-28%
Cc1ccc(CSCc2nnc(SCC(=O)N3CCN(c4ccccc4)CC3)n2C)cc1,?,-30%,?,0%,-24%,16µM*
O=C(CSc1nc(-c2ccccc2)no1)N1CCN(c2ccccc2F)CC1,-28%,-20%,·,·,?,-13%
O=C(NNC1=C(C(=O)C(F)(F)F)CCC1)c1ccc(Cl)cc1,?,10µM*,82,-2%,11µM*,?
COc1ccc(-c2cc3c(=O)n(CC(=O)Nc4ccc(Br)c(C)c4)ccn3n2)cc1OC,-22%,2%,·,·,-11%,-30%
COc1ccc(N2CC(C(=O)N3CCN(c4ccccc4OC)CC3)CC2=O)cc1 (configuration not stated),-19%,0%,-7,1%,1%,-28%
